PubChem BioAssay (NCATS)
Results filed as inconclusive are left out. Calls of active or inactive are those of the source. Calls follow the shape of the dose curve; as a rule, active = well fitted activation curve with a large enough effect; inconclusive = small, poorly fitted or top-dose-only effect; inactive = no such curve, though single readings can be large or run the other way.

target: Rap guanine nucleotide exchange factor 4 (Homo sapiens) (UniProt Q8WZA2); assay: Confirmatory qHTS for agonist of cAMP-regulated guanine nucleotide exchange factor 4 (EPAC2) (AID 1645884); conditions: EPAC2 GEF activity, Rap1B-BODIPY-GDP fluorescence; series mostly up to 154 µM;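 also: nucleotide exchange releases bodipy-GDP from Rap1 and this lowers its fluorescence; nearly all actives have a fitted effect of over 65% in size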
% is scaled to controls: 0 for no effect and ±100 for the full control effect.

Rap guanine nucleotide exchange factor 4 (Homo sapiens), sequence (Q8WZA2 whole entry, looked up): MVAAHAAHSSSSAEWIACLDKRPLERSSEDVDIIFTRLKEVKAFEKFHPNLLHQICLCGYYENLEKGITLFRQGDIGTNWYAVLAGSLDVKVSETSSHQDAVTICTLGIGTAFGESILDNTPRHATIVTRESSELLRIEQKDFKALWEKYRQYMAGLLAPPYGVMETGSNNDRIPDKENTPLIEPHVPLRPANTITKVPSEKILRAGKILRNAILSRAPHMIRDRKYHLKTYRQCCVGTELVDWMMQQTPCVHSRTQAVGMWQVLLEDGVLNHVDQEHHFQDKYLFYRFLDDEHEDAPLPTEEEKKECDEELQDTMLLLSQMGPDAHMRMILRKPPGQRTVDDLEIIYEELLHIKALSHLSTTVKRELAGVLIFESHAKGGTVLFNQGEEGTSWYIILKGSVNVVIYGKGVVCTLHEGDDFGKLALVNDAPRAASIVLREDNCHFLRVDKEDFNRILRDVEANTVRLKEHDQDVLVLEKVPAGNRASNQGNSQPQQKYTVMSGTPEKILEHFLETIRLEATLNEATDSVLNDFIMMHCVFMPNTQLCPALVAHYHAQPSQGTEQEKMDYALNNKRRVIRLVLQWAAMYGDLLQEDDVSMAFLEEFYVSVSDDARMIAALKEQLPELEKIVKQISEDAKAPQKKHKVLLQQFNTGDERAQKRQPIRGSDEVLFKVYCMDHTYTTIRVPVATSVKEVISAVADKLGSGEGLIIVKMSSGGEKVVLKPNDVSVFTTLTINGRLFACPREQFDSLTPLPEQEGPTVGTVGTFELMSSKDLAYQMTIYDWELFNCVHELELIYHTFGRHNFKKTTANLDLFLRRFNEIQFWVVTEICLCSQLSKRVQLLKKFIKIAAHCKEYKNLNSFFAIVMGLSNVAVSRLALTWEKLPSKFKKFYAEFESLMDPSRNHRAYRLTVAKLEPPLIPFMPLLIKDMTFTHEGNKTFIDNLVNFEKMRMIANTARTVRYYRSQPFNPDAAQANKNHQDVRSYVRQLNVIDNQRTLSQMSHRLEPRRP

Potency, inactive:
CC1=NOC(=O)/C1=C\c1ccc(-c2cc(Cl)ccc2Cl)o1
CCN(CCNC(=O)C1CCN(S(=O)(=O)c2cccc3cccnc23)CC1)c1ccccc1
OC[C@H]1O[C@H](OCCc2ccc(O)cc2)[C@H](O)[C@@H](O)[C@@H]1O
COc1ccc2cc(-c3cn4c(n3)sc3cc(F)ccc34)c(=O)oc2c1
CCOC(=O)N1CCN(C(=O)CSc2nnc(Cc3ccccc3)o2)CC1
Cc1cc(C)cc(NC(=O)N2CCC(CN3CCc4ccccc4C3)CC2)c1
CCCCOc1ccccc1Cn1c(=O)oc2ccc(C)cc21
N#Cc1c(-c2ccccc2)nc(SCc2cccc(C(F)(F)F)c2)[nH]c1=O
CC(Sc1nncn1C)C(=O)Nc1nnc(C(C)C)s1 (stereo unspecified)
O=C(c1cccc(-n2cccc2)c1)N1CCN(S(=O)(=O)c2ccccc2)CC1
Cc1cccc(CC2C(=O)Nc3ccccc32)c1 (stereo unspecified)
Cc1nnc(SCc2cccc3ccccc23)s1
O=C(CCc1ccc(O)c(O)c1)N/N=C/c1cc2c(cc1[N+](=O)[O-])OCO2
CCCCCC(=O)Nc1ccc(C2C(=O)c3ccccc3C2=O)cc1
COc1cc(NS(=O)(=O)c2ccc(NC(=O)/C(=C/c3ccccc3Cl)NC(=O)c3ccccc3)cc2)nc(OC)n1

activation, inactive:
Cc1c(Cl)ccc2c(C(=O)O)cc(-c3ccccc3)nc12 9.62% [at 17.1 µM, percent relative to cAMP agonist control]
CCOC(=O)c1c(C)nc2sc(C(N)=O)c(N)c2c1-c1ccccc1 -0.736% [at 17.1 µM, percent relative to cAMP agonist control]
O=c1oc(-c2ccccc2NS(=O)(=O)c2ccccc2)nc2ccccc12 2.35% [at 17.1 µM, percent relative to cAMP agonist control]
CC1CN(S(=O)(=O)c2cccc(C(=O)Nc3ccccc3N3CCOCC3)c2)CC(C)O1 (stereo unspecified) 3.24% [at 17.1 µM, percent relative to cAMP agonist control]
COc1ccc2oc(C(=O)CCC(=O)O)c(N)c2c1 0% [at 17.1 µM, percent relative to cAMP agonist control]
COc1ccc(N2CCN(C(=O)COC(=O)c3ccc(C)o3)CC2)cc1 5.39% [at 17.1 µM, percent relative to cAMP agonist control]
